This is an account of results in PubChem BioAssay (NCATS).

Records with an inconclusive call do not appear. Unmarked numbers belong to inactive results. The source made the active and inactive calls. Calls follow the shape of the dose curve; as a rule, active = well fitted inhibition curve with a large enough effect; inconclusive = small, poorly fitted or top-dose-only effect; inactive = flat fitted curve, though single readings scatter.

Experiment [1] can be described thus: Drug repurposing screens with cells derived from glioblastoma tumor samples (AID 1345199). Also: nearly all actives have a fitted effect of over 40% in size. To be noted: GBM patient neurospheres viability, ATP luminescence, 48 h. The method in brief:
(§1)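 Four patient lines of CD133+ GBM neurospheres were screened at several concentrations; hits were retested in those lines plus three slower-growing GBM lines, using 48-hour treatment and ATP-based viability.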

The subject of the next experiment is astro (control astrocytes). The experiment is described as above. To be noted: viability, ATP luminescence, 48 h; series mostly up to 45.9 µM. The method in brief:
as §1

Where [2] appears, read: at 45.9 µM (top of the series), tumour line B.
Where [3] appears, read: at 45.9 µM (top of the series), tumour line D.
Where [4] appears, read: at 46 µM (top of the series), tumour line A.
Where [5] appears, read: at 46.1 µM (top of the series), tumour line C.
% is scaled to controls: 0 for no effect and ±100 for the full control effect; potency is read from the fitted curve at half-maximal effect.

With `O=C(CCCCCCCCC#CI)Oc1ccccc1`, the activity, negative = cell killing in experiment [1] (setting [2]) is -16.2%; in experiment [1] (setting [3]), -0.884%; in experiment [1] (setting [4]), -21.9%; in experiment [1] (setting [5]), -10.1%. Moreover, the Potency entry with astro was “inactive”.

For `CC1CN(c2cc3c(cc2F)c(=O)c(C(=O)O)cn3-c2ccc(F)cc2F)CCN1` (configuration not stated), the activity, negative = cell killing in experiment [1] (setting [2]) is -0.773%; in experiment [1] (setting [3]) it was -11%; in experiment [1] (setting [4]), -6.24%; in experiment [1] (setting [5]), -10.7%. Besides, the Potency result with astro is “inactive”.

For the molecule `O=C(O)c1[nH]n(-c2ccc(S(=O)(=O)O)cc2)c(=O)c1N=Nc1ccc(S(=O)(=O)O)cc1`, the activity, negative = cell killing in experiment [1] (setting [2]) is 1.15%; in experiment [1] (setting [3]), -22.4%; in experiment [1] (setting [5]), -16.3%. Also, the Potency in experiment [1] (tumour line A) was 28.2 µM (active). The Potency entry in the experiment with astro is “inactive”.

For `CC1c2ccccc2CN1NC(=O)c1ccc(Cl)c(S(N)(=O)=O)c1` (configuration not stated), the activity, negative = cell killing is -2.5% in experiment [1] (setting [2]), -6.17% in experiment [1] (setting [3]), -22.8% in experiment [1] (setting [4]) and -11.2% in experiment [1] (setting [5]). In addition, the Potency result with astro is “inactive”.

With `O=C(O)[C@H](O)[C@@H](O)[C@H](O[C@@H]1O[C@H](CO)[C@H](O)[C@H](O)[C@H]1O)[C@H](O)CO`, the activity, negative = cell killing was -12.3% in experiment [1] (at 20 µM (top of the series), tumour line C); -2.57% in experiment [1] (at 21.2 µM (top of the series), tumour line B); -4.25% in experiment [1] (at 21.2 µM (top of the series), tumour line D); -22.9% in experiment [1] (at 21.3 µM (top of the series), tumour line A). Also, the Potency entry in the experiment on astro was “inactive”.

In the case of `CN1CCCN=C1/C=C/c1cccs1`, the activity, negative = cell killing in experiment [1] (setting [2]) is -1.18%; in experiment [1] (setting [3]) it was -9.69%; in experiment [1] (setting [4]), -29.5%; in experiment [1] (setting [5]), 6.9%. For the same molecule, the Potency result in the experiment on astro is “inactive”.

For the molecule `O=C(CCCCC(=O)Nc1c(I)cc(I)c(C(=O)O)c1I)Nc1c(I)cc(I)c(C(=O)O)c1I`, the activity, negative = cell killing is 0.519% in experiment [1] (setting [2]), -19.2% in experiment [1] (setting [3]), -28.1% in experiment [1] (setting [4]) and 4.23% in experiment [1] (setting [5]). The Potency entry in the experiment with astro is “inactive”.

Take `CC(=O)OCC(=O)[C@@]1(O)[C@H](OC(C)=O)C[C@H]2[C@@H]3CCC4=CC(=O)C=C[C@]4(C)[C@@]3(F)[C@@H](O)C[C@@]21C`: the activity, negative = cell killing in experiment [1] (setting [2]) was -11.4%; in experiment [1] (setting [3]), -13%; in experiment [1] (setting [4]), -9.78%; in experiment [1] (setting [5]), -2.85%. In addition, the Potency entry in the experiment on astro is “inactive”.

For the molecule `Cc1ccccc1C(=O)N1CC/C(=N\OS(=O)(=O)O)c2ccc(Cl)cc21`, the activity, negative = cell killing in experiment [1] (setting [2]) was -4.66%; in experiment [1] (setting [3]) it was -7.25%; in experiment [1] (setting [4]) it was -14.2%; in experiment [1] (setting [5]) it was 2.94%. In the experiment on astro, the Potency result was “inactive”.

Consider `NC(N)=NCCCCN=C(N)N`, for which the activity, negative = cell killing is -8.5% in experiment [1] (setting [2]), -4.71% in experiment [1] (setting [3]), -10% in experiment [1] (setting [4]) and -21.5% in experiment [1] (setting [5]). In addition, in the experiment with astro, the Potency result is “inactive”.

Regarding `CC(=O)OCC(=O)[C@@]1(O)CCC2C3CCC4=CC(=O)CC[C@]4(C)C3[C@@H](O)C[C@@]21C` (some centres not stated), the activity, negative = cell killing in experiment [1] (setting [2]) is -6.98%; in experiment [1] (setting [3]) it was -11.4%; in experiment [1] (setting [4]), -11.4%; in experiment [1] (setting [5]), 20.9%. Further, the Potency result in the experiment with astro was “inactive”.

As to `Cc1cccc(C)c1NC(=O)c1cc(S(N)(=O)=O)c(Cl)cc1O`, the activity, negative = cell killing in experiment [1] (setting [2]) was -11.2%; in experiment [1] (setting [3]), -8.64%; in experiment [1] (setting [5]) it was -16.5%. Also, the Potency in experiment [1] (tumour line A) is 35.5 µM (active). Also, the Potency entry in the experiment on astro was “inactive”.

`CN1[C@@H]2CC[C@H]1CC(NC(=O)n1c(=O)[nH]c3ccccc31)C2` (some centres not stated): the activity, negative = cell killing in experiment [1] (setting [2]) was 3.71%; in experiment [1] (setting [3]), -10.2%; in experiment [1] (setting [5]) it was 9.49%. For the same molecule, in experiment [1] (tumour line A), the Potency is 28.2 µM (active). For the same molecule, in the experiment with astro, the Potency entry is “inactive”.

On to `CN=C(N)NC(=O)Nc1c(C)cccc1C`, for which the results for the activity, negative = cell killing in experiment [1] (setting [2]), in experiment [1] (setting [3]) and in experiment [1] (setting [5]) were -6.83%, -0.753% and 0.539%, respectively. In experiment [1] (tumour line A), the Potency is 17.8 µM (active). Also, the Potency result in the experiment on astro is “inactive”.

In the case of `NCC(=O)O`, the activity, negative = cell killing in experiment [1] (setting [2]) was 10.4%; in experiment [1] (setting [3]), 4.74%; in experiment [1] (setting [4]), 1.41%; in experiment [1] (setting [5]), -6.24%. Moreover, the Potency entry with astro is “inactive”.

On to `Nc1c[n+](N2CCOCC2)no1`, for which the activity, negative = cell killing in experiment [1] (setting [2]) is 3.67%; in experiment [1] (setting [3]) it was -1.79%; in experiment [1] (setting [4]) it was -15.9%; in experiment [1] (setting [5]) it was -4.45%. Moreover, in the experiment with astro, the Potency result was “inactive”.

As to `CC(NN)c1ccccc1` (configuration not stated), the activity, negative = cell killing in experiment [1] (setting [2]) is -17.4%; in experiment [1] (setting [3]), -5.52%; in experiment [1] (setting [4]), -23.7%; in experiment [1] (setting [5]) it was -0.872%. Besides, in the experiment with astro, the Potency entry was “inactive”.

`O=C(Oc1ccccc1)c1cccc(C(=O)Oc2ccccc2)c1`: the activity, negative = cell killing was -20.2% in experiment [1] (at 91.6 µM (top of the series), tumour line A); -23.3% in experiment [1] (at 91.6 µM (top of the series), tumour line B); -9.21% in experiment [1] (at 91.6 µM (top of the series), tumour line D); 1.54% in experiment [1] (at 99.2 µM (top of the series), tumour line C). Further, the Potency entry in the experiment with astro is “inactive”.

Consider `CCC(C(=O)NC(=O)NC(C)=O)c1ccccc1` (configuration not stated), for which the activity, negative = cell killing in experiment [1] (setting [2]) was -11.4%; in experiment [1] (setting [3]) it was -13.3%; in experiment [1] (setting [4]) it was -27.9%; in experiment [1] (setting [5]), -4.25%. Further, the Potency entry in the experiment on astro is “inactive”.

As for `O=C(CO)[C@@H](O)[C@H](O)[C@@H](O)CO`, the activity, negative = cell killing in experiment [1] (setting [2]) was 4.08%; in experiment [1] (setting [3]) it was -8.89%; in experiment [1] (setting [4]), -12.2%; in experiment [1] (setting [5]), 8.07%. Further, the Potency entry in the experiment on astro was “inactive”.

In the case of `CC(=O)N(CC(O)CO)c1c(I)c(C(=O)NCCO)c(I)c(C(=O)NCC(O)CO)c1I` (configuration not stated), the activity, negative = cell killing in experiment [1] (setting [2]) was -10.8%; in experiment [1] (setting [3]) it was 12.9%; in experiment [1] (setting [5]) it was -5.5%. For the same molecule, in the experiment on astro, the Potency entry is “inactive”.

On to `CC(=O)OC/C=C(C)/C=C/C=C(C)/C=C/C1=C(C)CCCC1(C)C`, for which the activity, negative = cell killing is -7.14% in experiment [1] (setting [2]), -23.4% in experiment [1] (setting [3]) and -13.6% in experiment [1] (setting [5]). In the experiment with astro, the Potency result was “inactive”.

Consider `CC(=O)Nc1ccc(S(=O)(=O)Nc2cc(C)on2)cc1`, for which the figures for the activity, negative = cell killing in experiment [1] (setting [2]), in experiment [1] (setting [3]) and in experiment [1] (setting [5]) were 4.82%, -21% and -0.236%, respectively. Besides, in the experiment with astro, the Potency entry was “inactive”.

Regarding `Cc1nc([N+](=O)[O-])cn1-c1ccc([N+](=O)[O-])cc1`, the activity, negative = cell killing was -9.26% in experiment [1] (setting [2]), -5.48% in experiment [1] (setting [3]), -16.5% in experiment [1] (setting [4]) and 4.99% in experiment [1] (setting [5]). In addition, the Potency result with astro was “inactive”.
